Our source for the AC50 and outcome values is PubChem BioAssay (EPA / NIEHS).

Records with an inconclusive call do not appear. Calls of active or inactive are those of the source. The calls were made as follows, unless noted: active = hit-call score of the fitted dose curve at least 0.9, where 1 is the maximum; inconclusive = response in the unintended direction; inactive = score below 0.9.

For test [1], the target named is human CYP1A2, CYP1A2 (gene 1544) (UniProt P05177). Briefly: NVS_ADME_hCYP1A2: NovaScreen (NVS) CYP450-related Enzyme Activity (ADME) Assay for human CYP1A2 (AID 2283102).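 As to AC50: potency for inhibition since loss of fluorescence marks reduced CYP1A2 activity.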 An outline of the steps:
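Fluorescence-intensity enzyme activity read-out, taken 0.5 h post-dosing, using insect-cell-derived recombinant CYP1A2 and specific fluorescent substrate. Acetonitrile served as negative control/baseline. Single-concentration duplicate screen at 10 uM, then concentration-response follow-up.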

The target of test [2] is human CYP2C9, CYP2C9 (gene 1559) (UniProt P11712). Briefly: NVS_ADME_hCYP2C9: NovaScreen (NVS) CYP450-related Enzyme Activity (ADME) Assay for human CYP2C9 (AID 2283108). In short, it runs like this:
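Cell-free assay of recombinant human CYP2C9 produced in Sf9 cells, with enzyme activity read by fluorescence intensity 0.75 h after compound addition. Loss of signal versus an acetonitrile negative control indicates inhibition. Primary screen used 10 uM in duplicate; actives were retested in concentration series.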

Test [3] concerns the target Cytochrome P450 3A4 (Homo sapiens) (UniProt P08684). Description: NVS_ADME_hCYP3A4: NovaScreen (NVS) CYP450-related Enzyme Activity (ADME) Assay for human CYP3A4 (AID 2283110). An outline of the steps:
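Cell-free assay using insect-cell-expressed human CYP3A4 with a fluorogenic substrate; fluorescence intensity was read 0.33 hour after dosing. Loss of signal relative to acetonitrile vehicle indicated inhibition. Primary single-concentration screen at 10 uM, in duplicate, then concentration series.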

Test [4] has as its target Cytochrome P450 2C19 (Homo sapiens) (UniProt P33261). Briefly: NVS_ADME_hCYP2C19: NovaScreen (NVS) CYP450-related Enzyme Activity (ADME) Assay for human CYP2C19 (AID 2283113).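 As to AC50: potency for inhibition seen as loss of fluorescent signal.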 In short, it runs like this:
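Recombinant insect-cell-expressed enzyme, fluorescent substrate, 1 h after chemical addition, fluorescence intensity. Baseline = acetonitrile vehicle; activity scored as signal loss. Primary HTS single concentration 10 uM, duplicate; actives retested in concentration series.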

The next test has as its system rat CYP2B1, gene 24300. Description: NVS_ADME_rCYP2B1: NovaScreen (NVS) CYP450-related Enzyme Activity (ADME) Assay for rat CYP2B1 (AID 2283117). An outline of the steps: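 Recombinant rat CYP2B1 with fluorogenic substrate, read at 0.75 h. Primary screen in duplicate at 10 uM; compounds meeting threshold (e.g., 30% inhibition) re-run in concentration-response up to 20 uM. Fitted against acetonitrile control.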

For test [5], the target named is rat CYP2C11, Cyp2c11 (gene 29277) (UniProt P08683). Briefly: NVS_ADME_rCYP2C11: NovaScreen (NVS) CYP450-related Enzyme Activity (ADME) Assay for rat CYP2C11 (AID 2283118). An outline of the steps:
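Cell-free recombinant rat enzyme with fluorescent substrate; readout 0.33 h after dosing, loss of signal versus acetonitrile control. Initial duplicate single-point at 10 uM; actives rerun in concentration series.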

Test [6] concerns the target rat CYP2C12, Cyp2c12 (gene 25011) (UniProt P11510). Briefly: NVS_ADME_rCYP2C12: NovaScreen (NVS) CYP450-related Enzyme Activity (ADME) Assay for rat CYP2C12 (AID 2283119). An outline of the steps: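 Cell-free recombinant rat CYP2C12 activity read by fluorescence 0.5 h after dosing; loss of signal versus acetonitrile control. Primary screen in duplicate at 10 uM; actives then run in concentration-response format.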

The subject of the next test is rat CYP2C6, gene 293989. Briefly: NVS_ADME_rCYP2C6: NovaScreen (NVS) CYP450-related Enzyme Activity (ADME) Assay for rat CYP2C6 (AID 2283120). An outline of the steps: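 Cell-free recombinant rat CYP2C6 with fluorogenic substrate, read by fluorescence 1 h after dosing; acetonitrile as negative control. Primary screen at 10 uM in duplicate, actives then in concentration-response up to 20 uM.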

The target in test [7] is rat CYP2D1, Cyp2d1 (gene 266684) (UniProt P10633). Briefly: NVS_ADME_rCYP2D1: NovaScreen (NVS) CYP450-related Enzyme Activity (ADME) Assay for rat CYP2D1 (AID 2283122). An outline of the steps: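 Cell-free fluorescence enzyme-activity assay on extracted rat CYP2D1 protein, read 0.75 h after dosing. Primary screen in duplicate at 10 uM; qualifying chemicals then run in concentration-response to 20 uM max, loss-of-signal versus acetonitrile baseline.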
Sequence of rat CYP2D1, Cyp2d1 (gene 266684) (P10633 whole entry, looked up): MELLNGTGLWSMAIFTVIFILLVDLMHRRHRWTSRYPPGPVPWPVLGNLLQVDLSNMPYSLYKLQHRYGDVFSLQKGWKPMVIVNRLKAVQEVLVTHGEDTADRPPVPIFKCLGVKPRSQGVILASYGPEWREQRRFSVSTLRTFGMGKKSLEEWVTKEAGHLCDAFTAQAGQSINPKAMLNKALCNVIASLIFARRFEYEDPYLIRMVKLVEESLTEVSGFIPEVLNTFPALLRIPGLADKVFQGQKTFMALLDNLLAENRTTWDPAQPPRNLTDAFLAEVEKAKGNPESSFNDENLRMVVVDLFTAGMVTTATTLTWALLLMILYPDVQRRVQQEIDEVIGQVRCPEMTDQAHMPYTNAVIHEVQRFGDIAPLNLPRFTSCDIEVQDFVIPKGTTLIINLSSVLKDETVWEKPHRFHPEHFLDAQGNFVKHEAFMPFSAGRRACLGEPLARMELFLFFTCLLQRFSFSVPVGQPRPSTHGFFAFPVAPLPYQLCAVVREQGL

The target of test [8] is rat CYP3A2, Cyp3a2 (gene 266682) (UniProt P05183). Briefly: NVS_ADME_rCYP3A2: NovaScreen (NVS) CYP450-related Enzyme Activity (ADME) Assay for rat CYP3A2 (AID 2283128). In short, it runs like this:
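Cell-free rat CYP3A2 enzyme assay with fluorescent substrate, read 0.5 h after dosing. Primary duplicate screen at 10 uM; actives run in concentration-response up to 20 uM, relative to acetonitrile baseline.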

Test [9] addresses rat CYP1A2, Cyp1a2 (gene 24297) (UniProt P04799). Description: NVS_ADME_rCYP1A2: NovaScreen (NVS) CYP450-related Enzyme Activity (ADME) Assay for rat CYP1A2 (AID 2283115). An outline of the steps: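 Cell-free recombinant rat enzyme with fluorogenic substrate, read by fluorescence intensity 1 hour after dosing. Loss of signal versus acetonitrile negative control; primary screen at 10 uM in duplicate, actives followed in concentration series.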

Test [10] deals with human CYP2D6, CYP2D6 (gene 1565) (UniProt P10635). Briefly: NVS_ADME_hCYP2D6: NovaScreen (NVS) CYP450-related Enzyme Activity (ADME) Assay for human CYP2D6 (AID 2283107). In short, it runs like this:
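Fluorescence intensity read 1 h post-dosing; insect-cell-expressed recombinant protein with fluorogenic substrate, no cells. Activity is scored as signal loss relative to acetonitrile baseline, first at a single 10 uM concentration in duplicate, then as concentration series for confirmed actives.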

Test [11] has as its target human CYP2C8, CYP2C8 (gene 1558) (UniProt P10632). Description: NVS_ADME_hCYP2C8: NovaScreen (NVS) CYP450-related Enzyme Activity (ADME) Assay for human CYP2C8 (AID 2283104; active = hit-call score of the fitted dose curve at least 0.9, where 1 is the maximum; inactive = score below 0.9). An outline of the steps: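 Recombinant human CYP2C8 with fluorogenic substrate, 0.5 h, fluorescence intensity; signal loss fitted versus acetonitrile. Screened in duplicate at 10 uM, then actives run in concentration-response up to 20 uM.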

Test [12] addresses human CYP2J2, CYP2J2 (gene 1573) (UniProt P51589). Description: NVS_ADME_hCYP2J2: NovaScreen (NVS) CYP450-related Enzyme Activity (ADME) Assay for human CYP2J2 (AID 2283106). In short, it runs like this:
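Cell-free assay of recombinant CYP2J2 with a fluorogenic substrate, read 1 h after dosing; loss of signal versus acetonitrile. Primary screen at 10 uM in duplicate, then concentration-response up to 20 uM for chemicals passing threshold (e.g., 30% inhibition).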

In test [13] the target is human CYP4F12, CYP4F12 (gene 66002) (UniProt Q9HCS2). Description: NVS_ADME_hCYP4F12: NovaScreen (NVS) CYP450-related Enzyme Activity (ADME) Assay for human CYP4F12 (AID 2283111). In short, it runs like this: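 Cell-free fluorescence assay of recombinant human CYP4F12 activity on a specific substrate, read 0.5 h after dosing. Primary screen in duplicate at 10 uM, then concentration series for actives; loss of signal fitted against acetonitrile negative control.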

Test [14] concerns the target human AMP-activated Protein Kinase, alpha 1 (AMPKa1), PRKAA1 (gene 5562) (UniProt Q13131). Description: NVS_ENZ_hAMPKa1: NovaScreen (NVS) Enzymatic Assay for human AMP-activated Protein Kinase, alpha 1 (AMPKa1) (AID 2283130). An outline of the steps:
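Recombinant human AMPKα1 activity was measured cell-free by fluorescent substrate conversion with electrophoretic mobility-shift separation, 1 h after dosing. Duplicate single-point screening was at 25 uM; actives (≥30% inhibition) were retested in concentration-response up to 50 uM.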

Another test concerns the target Caspase-1 (Homo sapiens) (UniProt P29466). Briefly: NVS_ENZ_hCASP1: NovaScreen (NVS) Enzymatic Assay for human Caspase 1 (CASP1) (AID 2283132). An outline of the steps: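 Cell-free enzymatic assay with E. coli-expressed recombinant protein; fluorescence intensity read 1 hour after dosing. Single-concentration duplicate screen at 25 uM, then concentration-response up to 50 uM; activity fitted relative to DMSO, loss of signal meaning inhibition.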

Test [15] addresses human Caspase 2 (CASP2), CASP2 (gene 835) (UniProt P42575). Briefly: NVS_ENZ_hCASP2: NovaScreen (NVS) Enzymatic Assay for human Caspase 2 (CASP2) (AID 2283135). An outline of the steps: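 E. coli-expressed enzyme in a cell-free protease assay, fluorescence read 1 h after dosing. Compounds at 25 uM in duplicate, with concentration-response up to 50 uM for hits; loss of signal against DMSO baseline.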

In test [16] the target is human Acetylcholinesterase (AChE), ACHE (gene 43) (UniProt P22303). Briefly: NVS_ENZ_hAChE: NovaScreen (NVS) Enzymatic Assay for human Acetylcholinesterase (AChE) (AID 2283129). In short, it runs like this: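 Cell-free colorimetric enzyme-activity assay; compounds read 0.33 hour after dosing, loss of signal vs DMSO baseline. Primary screen in duplicate at 25 uM single concentration, with active compounds retested in concentration series.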

Sequence of human CYP2C9, CYP2C9 (gene 1559) (P11712 whole entry, looked up): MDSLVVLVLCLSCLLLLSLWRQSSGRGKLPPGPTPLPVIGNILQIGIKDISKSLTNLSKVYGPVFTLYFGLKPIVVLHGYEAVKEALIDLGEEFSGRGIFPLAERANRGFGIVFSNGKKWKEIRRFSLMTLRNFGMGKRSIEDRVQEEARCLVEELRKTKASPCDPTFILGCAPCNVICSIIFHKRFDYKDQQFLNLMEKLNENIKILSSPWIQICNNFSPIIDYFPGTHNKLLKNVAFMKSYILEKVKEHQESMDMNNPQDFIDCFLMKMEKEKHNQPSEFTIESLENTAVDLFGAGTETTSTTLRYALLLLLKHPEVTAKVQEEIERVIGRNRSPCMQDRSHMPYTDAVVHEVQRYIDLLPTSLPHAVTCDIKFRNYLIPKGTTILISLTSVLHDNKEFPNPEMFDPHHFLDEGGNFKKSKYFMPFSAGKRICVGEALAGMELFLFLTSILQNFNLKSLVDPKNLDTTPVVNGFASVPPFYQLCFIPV
Sequence of human CYP2J2, CYP2J2 (gene 1573) (P51589 whole entry, looked up): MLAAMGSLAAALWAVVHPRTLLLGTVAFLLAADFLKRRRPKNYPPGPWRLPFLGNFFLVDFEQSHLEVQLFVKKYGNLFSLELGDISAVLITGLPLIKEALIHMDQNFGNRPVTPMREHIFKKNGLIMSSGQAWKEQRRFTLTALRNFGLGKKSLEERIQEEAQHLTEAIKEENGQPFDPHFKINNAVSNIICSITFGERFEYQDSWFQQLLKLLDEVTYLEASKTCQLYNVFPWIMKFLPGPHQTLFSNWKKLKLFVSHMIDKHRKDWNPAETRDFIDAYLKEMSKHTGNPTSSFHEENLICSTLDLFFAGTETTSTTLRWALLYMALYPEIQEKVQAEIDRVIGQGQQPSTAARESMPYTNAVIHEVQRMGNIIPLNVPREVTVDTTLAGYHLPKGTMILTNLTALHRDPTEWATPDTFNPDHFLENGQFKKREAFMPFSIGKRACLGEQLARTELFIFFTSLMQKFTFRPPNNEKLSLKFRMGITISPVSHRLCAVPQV
Sequence of rat CYP3A2, Cyp3a2 (gene 266682) (P05183 whole entry, looked up): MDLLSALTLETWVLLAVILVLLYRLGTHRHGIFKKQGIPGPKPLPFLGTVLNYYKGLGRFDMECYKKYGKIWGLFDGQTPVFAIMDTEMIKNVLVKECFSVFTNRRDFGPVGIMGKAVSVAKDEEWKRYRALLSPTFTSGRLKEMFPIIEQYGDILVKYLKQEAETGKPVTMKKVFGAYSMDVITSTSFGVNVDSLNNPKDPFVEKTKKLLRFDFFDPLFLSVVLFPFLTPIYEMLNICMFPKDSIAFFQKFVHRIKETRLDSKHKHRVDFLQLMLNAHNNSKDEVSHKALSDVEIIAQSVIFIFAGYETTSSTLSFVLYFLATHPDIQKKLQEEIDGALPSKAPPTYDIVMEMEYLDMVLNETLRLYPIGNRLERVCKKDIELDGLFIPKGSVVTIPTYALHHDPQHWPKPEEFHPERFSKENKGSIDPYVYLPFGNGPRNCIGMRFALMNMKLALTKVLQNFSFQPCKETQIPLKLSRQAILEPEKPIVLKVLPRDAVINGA
Sequence of human CYP2D6, CYP2D6 (gene 1565) (P10635 whole entry, looked up): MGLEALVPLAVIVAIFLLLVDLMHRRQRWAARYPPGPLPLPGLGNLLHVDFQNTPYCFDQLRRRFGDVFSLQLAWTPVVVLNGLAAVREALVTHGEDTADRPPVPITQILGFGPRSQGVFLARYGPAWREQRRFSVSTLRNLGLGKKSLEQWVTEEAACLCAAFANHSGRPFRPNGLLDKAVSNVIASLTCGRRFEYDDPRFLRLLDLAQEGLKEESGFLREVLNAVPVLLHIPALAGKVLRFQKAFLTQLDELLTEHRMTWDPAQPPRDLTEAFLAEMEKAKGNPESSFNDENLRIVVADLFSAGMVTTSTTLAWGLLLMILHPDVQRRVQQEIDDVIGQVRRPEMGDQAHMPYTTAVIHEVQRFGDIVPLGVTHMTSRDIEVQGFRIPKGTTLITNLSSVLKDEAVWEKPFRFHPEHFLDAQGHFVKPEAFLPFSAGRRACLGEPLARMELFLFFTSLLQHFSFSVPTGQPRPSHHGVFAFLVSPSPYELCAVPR
Sequence of human CYP2C8, CYP2C8 (gene 1558) (P10632 whole entry, looked up): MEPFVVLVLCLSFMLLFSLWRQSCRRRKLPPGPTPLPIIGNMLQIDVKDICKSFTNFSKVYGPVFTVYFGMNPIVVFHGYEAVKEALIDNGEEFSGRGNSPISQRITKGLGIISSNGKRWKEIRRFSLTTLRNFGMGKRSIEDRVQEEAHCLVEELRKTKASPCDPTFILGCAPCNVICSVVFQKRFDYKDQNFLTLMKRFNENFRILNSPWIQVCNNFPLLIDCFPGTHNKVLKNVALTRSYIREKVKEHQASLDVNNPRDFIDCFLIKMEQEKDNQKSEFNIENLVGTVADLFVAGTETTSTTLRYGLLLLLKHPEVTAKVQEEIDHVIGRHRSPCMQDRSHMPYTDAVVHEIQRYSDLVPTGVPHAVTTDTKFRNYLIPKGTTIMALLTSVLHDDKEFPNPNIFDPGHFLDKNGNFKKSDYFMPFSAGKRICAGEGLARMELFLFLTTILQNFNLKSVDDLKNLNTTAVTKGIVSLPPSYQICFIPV
Sequence of rat CYP1A2, Cyp1a2 (gene 24297) (P04799 whole entry, looked up): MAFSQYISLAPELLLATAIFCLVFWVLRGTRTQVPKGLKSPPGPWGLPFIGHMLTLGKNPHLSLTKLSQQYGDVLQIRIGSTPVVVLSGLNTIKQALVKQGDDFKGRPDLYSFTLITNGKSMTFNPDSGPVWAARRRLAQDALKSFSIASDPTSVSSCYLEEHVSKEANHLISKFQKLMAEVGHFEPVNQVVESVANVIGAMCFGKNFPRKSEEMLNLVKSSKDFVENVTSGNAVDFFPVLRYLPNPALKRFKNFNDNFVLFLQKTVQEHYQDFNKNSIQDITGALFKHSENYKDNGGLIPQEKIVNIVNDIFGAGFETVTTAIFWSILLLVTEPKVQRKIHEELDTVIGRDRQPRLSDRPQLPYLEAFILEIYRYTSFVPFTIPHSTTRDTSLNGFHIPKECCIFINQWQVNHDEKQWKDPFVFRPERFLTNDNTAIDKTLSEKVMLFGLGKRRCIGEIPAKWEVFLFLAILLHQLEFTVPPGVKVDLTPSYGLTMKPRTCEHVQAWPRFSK
Sequence of rat CYP2C11, Cyp2c11 (gene 29277) (P08683 whole entry, looked up): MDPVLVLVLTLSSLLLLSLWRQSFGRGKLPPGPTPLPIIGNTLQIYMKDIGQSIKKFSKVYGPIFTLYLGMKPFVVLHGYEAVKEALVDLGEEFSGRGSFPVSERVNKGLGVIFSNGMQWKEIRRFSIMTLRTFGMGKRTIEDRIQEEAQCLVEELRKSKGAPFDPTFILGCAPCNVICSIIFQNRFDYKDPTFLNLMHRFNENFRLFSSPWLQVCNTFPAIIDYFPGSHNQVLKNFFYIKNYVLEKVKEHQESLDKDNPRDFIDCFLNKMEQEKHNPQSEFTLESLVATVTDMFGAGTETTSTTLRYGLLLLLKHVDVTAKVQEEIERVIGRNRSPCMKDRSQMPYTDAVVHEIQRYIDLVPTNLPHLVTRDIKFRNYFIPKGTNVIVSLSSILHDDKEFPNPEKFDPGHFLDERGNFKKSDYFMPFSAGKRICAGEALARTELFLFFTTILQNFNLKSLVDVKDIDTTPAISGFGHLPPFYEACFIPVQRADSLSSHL
Sequence of human CYP1A2, CYP1A2 (gene 1544) (P05177 whole entry, looked up): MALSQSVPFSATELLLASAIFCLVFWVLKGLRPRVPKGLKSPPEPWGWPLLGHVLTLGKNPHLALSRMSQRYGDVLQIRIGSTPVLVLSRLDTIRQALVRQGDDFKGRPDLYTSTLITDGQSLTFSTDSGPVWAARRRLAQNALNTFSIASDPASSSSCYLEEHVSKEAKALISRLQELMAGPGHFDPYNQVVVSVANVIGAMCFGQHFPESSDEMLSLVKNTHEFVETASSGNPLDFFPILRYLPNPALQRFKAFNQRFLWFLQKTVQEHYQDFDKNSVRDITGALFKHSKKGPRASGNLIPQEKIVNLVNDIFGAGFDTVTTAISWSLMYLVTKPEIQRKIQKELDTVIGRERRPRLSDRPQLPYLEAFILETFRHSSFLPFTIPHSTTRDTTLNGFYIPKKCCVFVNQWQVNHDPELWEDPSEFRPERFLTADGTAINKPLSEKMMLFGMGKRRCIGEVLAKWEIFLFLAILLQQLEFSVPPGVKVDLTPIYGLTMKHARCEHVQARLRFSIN
Sequence of Caspase-1 (Homo sapiens) (P29466 whole entry, looked up): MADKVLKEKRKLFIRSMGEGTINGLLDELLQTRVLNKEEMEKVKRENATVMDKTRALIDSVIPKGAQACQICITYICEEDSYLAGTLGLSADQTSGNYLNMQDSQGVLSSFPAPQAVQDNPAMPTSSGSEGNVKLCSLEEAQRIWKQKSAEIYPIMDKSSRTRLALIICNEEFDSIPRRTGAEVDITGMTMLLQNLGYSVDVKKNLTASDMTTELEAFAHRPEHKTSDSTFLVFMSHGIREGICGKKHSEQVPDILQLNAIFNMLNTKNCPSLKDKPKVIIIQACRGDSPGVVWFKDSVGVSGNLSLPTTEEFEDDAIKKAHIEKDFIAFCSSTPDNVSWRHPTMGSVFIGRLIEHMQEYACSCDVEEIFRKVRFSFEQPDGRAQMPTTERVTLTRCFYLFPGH

With `FC(F)C(F)(F)OCC(Cn1cncn1)c1ccc(Cl)cc1Cl` (stereo unspecified), the AC50 in [1] was 4.85 µM (active); in test [2] it was 2.91 µM (active); in test [3] it was 6.4 µM (active); in test [4], 0.00646 µM (active); with rat CYP2B1, gene 24300, 0.452 µM (active); in test [5], 0.732 µM (active). Further, the AC50 in test [6] is 3.95 µM (active); in the test on rat CYP2C6, gene 293989, 1.68 µM (active); in [7] it was 7.86 µM (active); in [8], 5.51 µM (active).

In the case of `CNc1cnn(-c2cccc(C(F)(F)F)c2)c(=O)c1Cl`, the AC50 is 5.43 µM (active) in [1] and 4.35 µM (active) in test [4]. For the same molecule, the molecule was classed as inactive in test [9] and in test [8].

As for `CCC(=NOC/C=C/Cl)C1=C(O)CC(C2CCOCC2)CC1=O` (stereo unspecified), the molecule was called inactive in test [2].

As to `CCCSP(=O)(OCC)SCCC`, the AC50 in test [10] was 7.87 µM (active).

Consider `CCOP(=O)(NC(C)C)Oc1ccc(SC)c(C)c1` (stereo unspecified), for which the AC50 is 4.84 µM (active) in [1], 5.92 µM (active) in test [4] and 6.43 µM (active) in test [5]. Also, in test [9], the call was inactive.

On to `CCCCOC(=O)c1ccccc1C(=O)O`, for which the outcome was “inactive” in [1]; “inactive” in test [11]; “inactive” in test [4]; “inactive” with rat CYP2B1, gene 24300.

With `CCC(CC)Nc1c([N+](=O)[O-])cc(C)c(C)c1[N+](=O)[O-]`, in [1], the molecule was called inactive. The AC50 in test [4] was 10 µM (active).

On to `C#CCC1=C(C)C(OC(=O)C2C(C=C(C)C)C2(C)C)CC1=O` (stereo unspecified), for which the call in test [11] and in [5] was inactive. Moreover, the values for the AC50 in [12], in test [2] and in test [8] were 10 µM (active), 7.23 µM (active) and 3.03 µM (active), respectively.

In the case of `CN(C)[C@@H]1C(=O)C(C(N)=O)=C(O)[C@@]2(O)C(=O)C3=C(O)c4c(O)cccc4[C@@](C)(O)[C@H]3[C@H](O)[C@@H]12`, in test [10], the molecule was called inactive. Also, the AC50 was 0.0105 µM (active) in test [13], 2.4 µM (active) in test [14], 11.6 µM (active) in the test with Caspase-1 (Homo sapiens) and 10.8 µM (active) in test [15].

In the case of `CCCCSP(=O)(SCCCC)SCCCC`, in test [1], the AC50 was 8.52 µM (active). Besides, the result in test [10] and in test [4] was inactive.

Consider `CCC(=O)Nc1ccc(Cl)c(Cl)c1`, for which the AC50 in test [1] is 2.03 µM (active); in test [7] it was 5.39 µM (active). Further, the molecule was called inactive in test [9] and in test [16].

In the case of `CCNc1nc(Cl)nc(NC(C)(C)C#N)n1`, the result in [11] was inactive.

Take `CCOP(=S)(OCC)Oc1ccc([N+](=O)[O-])cc1`: the AC50 in test [1] is 2.2 µM (active); in test [12], 0.609 µM (active); in test [2], 2.62 µM (active); in test [4], 0.21 µM (active); in the test with rat CYP2B1, gene 24300, 0.559 µM (active); in test [5] it was 2.93 µM (active). Further, the AC50 in [6] was 6.18 µM (active); in the test with rat CYP2C6, gene 293989, 0.108 µM (active); in [7], 10 µM (active); in test [8], 2.86 µM (active). Further, in [10], the call was inactive.

`CC(COc1ccc(Oc2ccccc2)cc1)Oc1ccccn1` (stereo unspecified): the molecule was classed as inactive in test [1]. In addition, in test [4], the AC50 is 13.7 µM (active).

As for `CSc1nc(NC(C)C)nc(NC(C)C)n1`, the concentration at half-maximal activity (AC50) in test [1] is 5.92 µM (active); in test [4] it was 13.4 µM (active). The call (in [12]; in the test with Caspase-1 (Homo sapiens)) was inactive.
